In PubChem BioAssay (NCI) one finds growth data, which are given here for 40 compounds.

“And” between values parts separate entries of the source, which are not always exact repeats. Identical values can stand only once. This is part of a sample that, as a whole, favours compounds with a hit. Of some 83,000 tested, about 20% had one in any assay.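 Treatment: one concentration, 48 hours, 96-well format. Scoring: percent growth, with anything below 10 considered active.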 The source made the active and inactive calls.

This test deals with MDA-MB-468 breast. Briefly: NCI-60 one-dose screen, 48 h (100 = growth as untreated, 0 = no growth, -100 = all killed). The conditions noted are these: 10 µM unless noted.
On to `O=C(CCCN1CCOCC1)Nc1ccc(Cn2nnc3c2C(=O)c2nnn(Cc4ccc(NC(=O)CCCN5CCOCC5)cc4)c2C3=O)cc1`, for which the growth was -74.7% (active).

For the compound `COc1cc(/C=C/c2ccccc2)cc(OC)c1`, the growth was 103% (inactive).

As for `CN(C)C(=O)c1ccccc1-n1cnc2ccccc2c1=O`, the growth is 100% (inactive).

Consider `COc1ccc(N=Nc2nccs2)c(O)c1`, for which the growth is 18.6% (inactive).

For `COc1ccc(/C=C/C(=O)c2ccc(Nc3nc(NCCO)nc(Nc4ccc(Cl)cc4)n3)cc2)cc1`, the growth was 73% (inactive).

On to `COc1ccc(-c2nnc(SCC(=O)N3CCN(c4cc5c(cc4F)c(=O)c(C(=O)O)cn5C4CC4)CC3)o2)cc1OC`, for which the growth is 96.4% (inactive).

Regarding `CC12OC(CC(O)C1O)n1c3ccccc3c3c4c(c5c6ccccc6n2c5c31)C(=O)N(CCN1CCOCC1)C4=O` (stereo not given), the growth is -30.4% (active).

As for `CC(C)(C)OC(=O)NC(CSCc1ccccc1)C(=O)ON1C(=O)CCC1=O` (stereo not given), the growth was 115% (inactive).

Take `CN1C(=O)N(C)C2C1NN=c1s/c(=C\c3c[nH]c4ccccc34)c(=O)n12` (stereo not given): the growth is 39.5% (inactive).

In the case of `CCc1ccccc1-n1[nH]c(C)c(C=N)c1=O`, the growth was 90.3% (inactive).

As for `CN(C)CCn1c(=O)c2c3cc4c(cc3n(CCN(C)C)c2c2ccc(Cl)cc21)OCO4`, the growth was 41% (inactive).

Regarding `COc1ccc2c(c1)NC1=C(C(=O)OC1)C2c1cc(OC)c2c(c1)OCO2` (stereo not given), the growth was -5.15% (active).

As to `CN(C)CCCNc1nc(-c2cccc(C(Cl)(Cl)Cl)c2)nc(C(Cl)(Cl)Cl)n1`, the growth is 114% (inactive).

For `COc1ccc2oc(=O)cc(C(c3ccc[nH]3)c3ccc[nH]3)c2c1`, the growth is 5.5% (active).

Take `CCOC(=O)C1OC1c1ccccc1` (stereo not given): the growth was 106% (inactive).

In the case of `C=CCN(C)S(=O)(=O)/N=C1\NC(=O)NC1=C(Cl)Cl`, the growth is 28.7% (inactive).

On to `CCOC(=O)c1c(C)c2c(n1C)CSc1cc(S(=O)(=O)c3ccccc3)c(=O)[nH]c1-2`, for which the growth was 2.42% [100 µM] (active).

On to `CCNC(=O)c1[nH]cc(-c2ccc(OC)cc2)c1-c1cc(OC)cc(OC)c1`, for which the growth was 76.2% (inactive).

Consider `Fc1ccc(Cn2cc(CSc3nc4ccccc4o3)nn2)cc1`, for which the growth is 109% (inactive).

Consider `Cc1cc(C(=O)Nc2cc(Oc3ccc4nc(NC(=O)C5CC5)cn4n3)ccc2C)n(C)n1`, for which the growth was 21% (inactive).

As to `COc1ccc(C2CC(c3ccc4c(c3)OCO4)=NN2C=O)cc1` (stereo not given), the growth is 93.3% (inactive).

As for `O=C(Nc1ccccc1)C(CCCCN1C(=O)c2ccccc2C1=O)N1C(=O)c2ccccc2C1=O` (stereo not given), the growth was 103% (inactive).

Turning to `O=C(NCCCNc1cc(-c2cn(-c3ccccc3)nc2-c2cccc(O)c2)ccn1)c1ccccc1`, the growth was -61% (active).

For the compound `CCCCNC(=O)NS(=O)(=O)Cc1ccccc1`, the growth is 112% (inactive).

Turning to `O/N=C(/c1ccccc1)c1ccc2c3c(cccc13)CC2`, the growth was 57.5% (inactive) and 59.8% (inactive).

Consider `CCN(CC)c1cc(C)c2cc(NC(=O)c3cccc(OC)c3)ccc2n1`, for which the growth is 83.9% (inactive).

In the case of `COc1cc(-c2n/c(=C\c3c(O)[nH]c4ccc(Cl)cc34)cc3c2=Nc2ccccc2-3)cc(OC)c1OC`, the growth was 30.5% (inactive).

Take `Clc1ccc2c(NCCCNC3CCCCC3)ccnc2c1`: the growth was 85.3% (inactive).

Regarding `COc1ccc2c(c1)c(CC(=O)NCCOCCOCC(=O)Nc1ccc(OC)c(C(N)=O)c1O)c(C)n2C(=O)c1ccc(Cl)cc1`, the growth is 88.6% (inactive).

Take `CCCCCCCCCCCCSC(=NC)NC`: the growth was -9.65% (active) and 32.3% (inactive).

`N#CC1=C(N2CCOCC2)NC2c3ccccc3Sc3ccccc3N2C1=N` (stereo not given): the growth was 99.9% (inactive).

`O=C1/C(=C/c2ccc(F)cc2)CN(C(=O)C(Cl)Cl)C/C1=C\c1ccc(F)cc1`: the growth was -47% (active).

`Cc1c(C(C)(C)C)cc(C(C)(C)C)c2c1CN(C)CO2`: the growth was 122% (inactive).

Regarding `Cc1ccc(S(=O)(=O)N(CC[C@@H]2C[C@H]2c2cc3ccccc3o2)S(=O)(=O)c2ccc(C)cc2)cc1`, the growth is 80% (inactive).

Regarding `NC(=S)NNC1CCCCC1`, the growth was 99% (inactive).

In the case of `O=C(CN(C(=O)Cn1c(=O)n2nnnc2c2ccccc21)c1ccccc1C(F)(F)F)Nc1ccc(C(F)(F)F)cc1`, the growth was 108% (inactive).

`COc1cc(/C(C#N)=C/c2nc3c(N4CCOCC4)nc(Cl)nc3n2C)cc(OC)c1OC`: the growth is 15% (inactive).

For the compound `O=S(=O)(NCc1ccccc1)c1ncnc2nc[nH]c12`, the growth was 108% (inactive).

On to `CCCn1cnc2c(c1=N)C(c1ccc(Cl)cc1)c1sc3c(C)cccc3c1O2` (stereo not given), for which the growth was 30.9% (inactive).

With `O=C(/C=C(/C=C/c1coc2ccccc12)OB(F)F)/C=C/c1coc2ccccc12`, the growth was 112% (inactive).
